Compound activity (PubChem)
Compounds with a hit are over-represented: about 7.3% of the library has one in this group of screens.
ELG1 genotoxic: qHTS screen for small molecules that induce genotoxicity in human embryonic kidney (HEK293T) cells expressing luciferase-tagged ELG1 | HEK293T ELG1-luciferase reporter, luminescence, 16 h | AID 504466, 2011 | 330,000 compounds, 1.3% hits | Potency, µM (titrated, usually from 46 µM), without a hit: top-dose activity change, positive = activation, usual class: activators; note: % of control where 0% means no effect; nearly all actives have a fitted effect of over 60% in size
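Cells (2,000/well) expressing the ELG1-luciferase fusion are dosed by pin tool and kept 16 hr at 37 °C, 5% CO2. Signal comes from ONE-Glo luciferase reagent after 30 min at room temperature.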
Luc counter: Counterscreen for Luciferase (Kinase-Glo TM) Inhibition; 200,000 compounds, 0.28% hits; AID 1379, 2008; Kinase-Glo luciferase, ATP luminescence, 8 min; Luciferin 4-monooxygenase (Photuris pensylvanica), Q27757; Potency, µM (doses to about 38.3 µM), for the others: at the highest dose activity change, negative = inhibition, usual class: inhibitors; note: % is set by controls: 0 for no effect and ±100 for the full control effect; nearly all actives have a fitted effect of over 60% in size
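Luminescence was the read-out, taken after 8-minute incubation at ambient temperature. Luciferase turned over luciferin with 10 uM ATP in imidazole pH 7.2 buffer containing KCl, MgCl2, Tween 20 and BSA.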
Rab9 promoter act: qHTS Assay for Rab9 Promoter Activators; Huh7 Rab9 promoter-luciferase reporter, luminescence, 24 h; 320,000 compounds, 2.8% hits; Potency, µM (titrated, usually from 9.22 µM), for inactives: at the top dose activation, negative = inhibition, actives largely listed as activators; note: % of control where 0% means no effect; nearly all actives have a fitted effect of over 60% in size
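Huh7 cells stably carrying a Rab9 promoter-luciferase reporter, 1500 cells per well in OP-MEM I with 10% FBS, treated with compound 24 hours at 37C. Luciferase activity read by luminescence after 10 minutes with Amplite reagent.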
SMN2 splice enh: qHTS Assay for Enhancers of SMN2 Splice Variant Expression; HEK293 SMN2-luciferase splicing reporter, luminescence, 30-36 h; Potency, µM (highest dose often 46.1 µM), for the others: top-dose activity change, positive = activation, actives largely listed as activators; 210,000 compounds, 2.8% hits; note: % of control where 0% means no effect; nearly all actives have a fitted effect of over 55% in size
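HEK293 cells carry an SMN2 minigene-luciferase reporter in which exon 7 inclusion puts luciferase in frame. Cells were seeded at 2000 cells/well, attached for 10-12 hours, then exposed to compounds for 30-36 hours at 37C before ONE-Glo luminescence.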
NPC1 prom act: qHTS Assay for NPC1 Promoter Activators. Huh7 NPC1 promoter luciferase reporter, 24 h. Potency, µM (titrated, usually from 9.22 µM), inactives show at the top dose activation, hits mostly activators. AID 485313, 2010. 320,000 compounds, 2.4% hits; note: % of control where 0% means no effect; nearly all actives have a fitted effect of over 60% in size
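In 1536-well qHTS, Huh7 cells harboring an NPC1 promoter–luciferase construct received compound for 24 h; activation was quantified by luminescence following luciferase reagent addition.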
FLuc modulator: qHTS profiling assay for firefly luciferase inhibitor/activator using purifed enzyme and Km concentrations of substrates (counterscreen for miR-21 project); Luciferin 4-monooxygenase (Photinus pyralis), P08659; purified FLuc, Km substrates, luminescence inhibition; Potency, µM (doses to about 57.5 µM), without a hit: at the highest dose activity change, negative = inhibition, hits mostly inhibitors; 360,000 compounds, 6.9% hits;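 note: plate controls were vehicle for no effect and reference inhibitor for full effect; nearly all actives have a fitted effect of over 55% in size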
Target sequence (P08659 whole entry, looked up): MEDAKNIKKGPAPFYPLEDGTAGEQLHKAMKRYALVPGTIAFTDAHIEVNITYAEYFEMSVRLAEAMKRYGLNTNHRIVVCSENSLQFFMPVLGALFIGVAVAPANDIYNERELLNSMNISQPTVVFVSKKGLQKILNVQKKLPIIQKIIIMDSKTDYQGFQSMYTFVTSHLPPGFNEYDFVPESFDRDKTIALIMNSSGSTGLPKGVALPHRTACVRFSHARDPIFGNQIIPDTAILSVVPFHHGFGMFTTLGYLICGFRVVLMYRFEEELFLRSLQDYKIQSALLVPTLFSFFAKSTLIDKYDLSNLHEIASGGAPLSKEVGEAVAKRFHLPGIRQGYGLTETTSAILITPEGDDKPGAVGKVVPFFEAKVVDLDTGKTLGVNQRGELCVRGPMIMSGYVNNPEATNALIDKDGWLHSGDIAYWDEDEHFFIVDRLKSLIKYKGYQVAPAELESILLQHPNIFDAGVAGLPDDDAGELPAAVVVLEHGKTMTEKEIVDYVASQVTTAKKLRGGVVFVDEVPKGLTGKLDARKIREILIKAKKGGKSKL
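Purified P. pyralis luciferase (10nM final) with 10uM D-luciferin and 10uM ATP (Km levels) in 50mM Tris acetate pH 7.5, 10mM Mg acetate, 0.01% Tween-20, 0.05% BSA; qHTS 6-point titration, ~60 µM downward; luminescence read.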
The depositor's hits bear a star; ? = inconclusive; . = no result shown; [ ] = dose if it differs, or a comment. Calls come from the whole dose curve; as a rule, active = well fitted curve in the direction sought with a large enough effect; inconclusive = small, poorly fitted or top-dose-only effect, or another doubt; inactive = no such curve, though single readings can be large; an effect the other way counts as inactive or inconclusive. Potency is the fitted concentration of half-maximal effect.

SMILES	ELG1 genotoxic	Luc counter	Rab9 promoter act	SMN2 splice enh	NPC1 prom act	FLuc modulator
CCN(CC)C(=O)COc1ccc(-c2ccccc2)cc1	?	-5%	?	8%	?	13µM*
COc1ccc(OCC(=O)Nc2nc(-c3ccc(Br)cc3)ns2)cc1	.	.	.	.	.	11µM*
CN(/N=C/c1cccnc1)c1cnc2ccccc2n1	?	0%	2.8µM*	11µM*	?	5.4µM*
Cc1cccc(NC(=O)Cn2nc(C)c3nn(-c4ccc(Cl)cc4)c(C)c3c2=O)c1C	.	.	.	.	.	-2%
O=C(c1cc(-c2ccccc2)on1)N1CCCc2ccccc21	?	3%	?	.	13%	24µM*
CCC(C)(C)C(=O)Nc1nnc(CCc2ccccc2)s1	21µM*	.	4µM*	.	2.8µM*	?
O=C(Nc1ccccc1C(=O)OCc1cc(=O)n2ccsc2n1)c1cccc(F)c1	.	.	.	.	.	-4%
COc1ccc(-c2cc(C(=O)N3CCCC3)c3ccccc3n2)cc1OC	-7%	.	0%	.	4%	?
Oc1ccc(N=Nc2ccc3c(c2)OCCO3)c2cccnc12	7%	-13%	-35%	-55%	-28%	6µM*
CCc1cnc2c(c1SCC(=O)Nc1ccc(Cl)cc1)c(=O)n(C)c(=O)n2C	.	.	.	.	.	-6%
CN1CCC2(CCN3CCc4c(oc5ccccc45)C3C2)N(C)C1=O (configuration not stated)	.	-1%	-23%[46.1 µM]	-40%	-16%[46.1 µM]	.
COC(=O)c1cc(NC(=O)c2ccc3c(c2)N(Cc2cccc(Cl)c2)C(=O)c2ccccc2S3=O)cc(C(=O)OC)c1 (configuration not stated)	.	.	.	.	.	0%
COC(=O)c1c(NC(=O)c2ccccc2C(=O)O)sc2c1CCC2	0%	.	7%	.	-1%	-4%
Nc1ccc2nn(-c3ccc(F)cc3)nc2c1	3.3µM*	.	1.4µM*	.	0.89µM*	4.3µM*
Cc1nc2ccn(Cc3cccnc3)c(=O)c2cc1C(=O)N1CCN(c2ccccc2)CC1	.	.	.	.	.	-2%
C/C(Cn1nnc([N+](=O)[O-])n1)=N\NC(=O)c1ccc(O)cc1O	-9%	2%	-7%	-16%	7%	?
CC1(C)C(O)C=C[C@@]2(C)C1CC(=O)O[C@@]1(C)C3=CC(=O)OC(c4ccoc4)[C@]3(C)CCC21 (some centres not stated)	.	-10%	.	-41%	.	.
O=C(COc1ccccc1Cl)Nc1nc2c(s1)CCCC2	.	.	.	.	.	21µM*
COC(=O)c1sc(NC(=O)COc2ccccc2OC)nc1C	2%	1%	14%	-12%	13%	?
CCOC(=O)CC(=O)CSc1nc2c(cc1C#N)CCCCC2	7.1µM*	-2%	?	?	21%	9.5µM*
Cc1csc(NC(=O)c2ccc3c(=O)n4c(nc3c2)CCCCC4)n1	16%	.	1.1µM*	.	3.5µM*	8.5µM*
O=C1/C(=C\c2ccco2)CCC/C1=C\c1ccco1	15µM*	-15%	3.2µM*	18µM*	4µM*	4.8µM*
CCCc1cc(=O)n2[nH]c(-c3ccco3)nc2n1	1%	-9%	-2%	-12%	6%	15µM*
N#CCOc1ccc2oc(-c3ccco3)cc(=O)c2c1	-6%	-18%	2%	-19%	9%	1%
O=c1[nH]cccc1-c1nc2ccccc2[nH]1	?	.	29%	.	?	?
SMILES	ELG1 genotoxic	Luc counter	Rab9 promoter act	SMN2 splice enh	NPC1 prom act	FLuc modulator
CCOC(=O)N1CCN(C(=O)c2ccc3nc(N4CCCCC4)sc3c2)CC1	-1%	-2%	14%	14%	21%	-15%
Cc1c(CCC(=O)O)c(=O)oc2cc(OCc3ccccc3F)ccc12	4%	.	1%	.	10%	27µM*
CC(/C=C1\SC(=O)N(CCCC(=O)O)C1=O)=C\c1ccccc1	-9%	-1%	-30%[0.369 µM]	-76%	-32%	5.4µM*
CN(C)c1ccc(NC(=O)c2cnsn2)cc1	?	?	?	.	?	3µM*
CCOc1ccccc1NC(=O)c1ccc2ccccc2c1	0%	.	?	.	?	21µM*
CCN(CC(=O)Nc1ccc(NC(C)=O)cc1)C(=O)c1cn(-c2ccccc2)nc1-c1cccs1	-7%	.	-3%	.	0%	21µM*
COc1cccc(-n2cc(-c3ccc(F)cc3)[nH]c2=S)c1	?	.	0.32µM*	.	1.6µM*	?
CS(=O)(=O)NCCNc1ccc(C(F)(F)F)cc1[N+](=O)[O-]	0%	0%	-7%	2%	-2%	1%
COc1cccc(-c2cc(C(F)(F)F)n3ncc(C(=O)OC(C)C)c3n2)c1	.	.	.	2%	.	-3%
Cc1cnc(C(=O)OCC(=O)c2c[nH]c3ccccc23)cn1	3%	.	1%	.	-2%	-10%
Cc1cnc(C(=O)Nc2ccc(N3CCOCC3)cc2)cn1	?	-2%	?	?	25%	?
O=c1cc(-c2ccccc2)oc2cc(O)c(O)cc12	.	-13%	.	?	.	.
Cc1ccc(-c2cnc3c(Cl)c(C)nn3c2)cc1	?	-30%	0.45µM*	3.2µM*	?	1.3µM*
Cc1cc(C)nc(N/N=C/c2cc3c(cc2[N+](=O)[O-])OCO3)n1	10%	0%	0%	13%	0%	-7%
COc1ccc2c(c1)C1=NN(/C(C)=C/C(C)=O)C(c3cccc(F)c3)C1CC2 (configuration not stated)	0%	-3%	9%	-11%	-2%	?
Cc1nc(NC2CCCCC2)c2nc(-c3ccccc3)n(CCCN3CCCCC3C)c2n1 (configuration not stated)	.	-2%	.	-24%	.	.
c1ccc2sc(NCC3CCCO3)nc2c1 (configuration not stated)	?	-14%	1.4µM*	10µM*	2.2µM*	21µM*
